# Screens (PubChem)
# Many of the other results were omitted from the sample, so hits are more common in it than they were.
# Pf Dd2 inh: blocks in vitro growth of P. falciparum Dd2. P. falciparum Dd2 growth, SYBR Green, 72 h. Potency, µM (top dose mostly 28.9 µM), for the others: at the highest dose activity, negative = inhibition, actives largely listed as inhibitors. 120,000 compounds, 4.3% hits. AID 1347417; active means well fitted inhibition curve with a large enough effect;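 further: plate controls were DMSO vehicle for no effect and reference drug for full effect; nearly all actives have a fitted effect of over 65% in size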
#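 Infected erythrocytes (Dd2, 0.3% parasitemia, 2.5% hematocrit final) are added to compound in RPMI-1640/Albumax II medium, grown 72 h at 37C in low oxygen, then lysed with saponin/Triton-X containing SYBR Green and read by fluorescence.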
# The depositor's hits bear a star; i = inactive; [ ] = remark or other dose. Potency means the concentration at half of the fitted maximal effect.
SMILES,Pf Dd2 inh
CCOc1ccc(NC(=O)c2c(NC(=O)c3ccco3)sc3c2CCC(C(C)(C)C)C3)cc1 (centres undefined),10µM*
CCn1cc(CN2CCC3(CC2)CC(O)CCO3)c2cc(OC)ccc21 (centres undefined),-25%
CCNC(=O)O[C@@H]1CC[C@]2(C)C(CC[C@@H](O)[C@H]2CC(=O)NCc2ccc(F)cc2)[C@]1(C)CO (some centres undefined),-5%
NC(=O)[C@@H]1C[C@H](Oc2cccnc2)CN1S(=O)(=O)c1cccc(F)c1,10%
O=C1NCCCCCCN(C(=O)CC(F)(F)F)[C@H]2C[C@H](c3nc(-c4cccnc4)no3)C[C@@H]12,i
COc1ccc(OCc2nc(C)c(CCO)c(=O)n2CC(=O)Nc2cccc(C)c2C)cc1,2%
COC(=O)[C@H](Cc1ccccc1)NC1CCN(c2cccc(NC(=O)CC3CCCC3)c2)CC1,-2%
CCOc1ccc(NC(=O)Cn2nc(Cc3cccnc3)c3ccccc3c2=O)cc1,-24%
N#Cc1cccc(C(=O)N2CCCCCCNC(=O)[C@@H]3C[C@@H](c4nc(-c5cccnc5)no4)C[C@@H]32)c1,i
O=[S+]1([O-])NCC2(CCN(Cc3ccsc3)CC2)Nc2ccccc21,-23%
COc1ccc(C2Cn3cnc(C(=O)N4CCC(C(=O)Nc5ccccc5OC)CC4)c3CO2)cc1 (centres undefined),10µM*
COCCO[C@H]1COCCN(S(=O)(=O)c2ccc(F)cc2)C1,8%[44.1 µM]
CCOC(=O)c1cnc2c(C)cccc2c1NCCc1ccc(OC)c(OC)c1,i
O=C(CCC1CCCN(CC2=Cc3cc(Cl)ccc3OC2)C1)Nc1ccccc1F (centres undefined),i
COc1ccc(NC(=O)c2cnc3c(c2)N(c2ccccc2OC)CCC3)cn1,6.3µM*
Cc1cccc(NC(=O)c2sc3nc4c(cc3c2N)CN(C(C)C)CC4)c1,11µM*
COCC(=O)Nc1ccc(-c2noc([C@@H]3CCCN3Cc3cc4ccccc4o3)n2)cn1,-16%[44.1 µM]
COc1cccc(NC(=O)C2CCN(S(=O)(=O)c3cc(-c4noc(C)n4)ccc3C)CC2)c1,10µM*
Cc1c(Cl)cc(C(=O)N2CCC[C@H]2C(=O)N2CCOCC2)cc1Cl,-22%
CCS(=O)(=O)N[C@@H]1CN(Cc2ccccc2)C[C@H]1CN(C)C,i
COC(=O)CN1C(=O)[C@@H]2C[C@@H](O)CN2C2(CN(CC3CC3)C2)C1=O,26%[44.1 µM]
Cc1sc2cc(C(=O)NCc3cccnc3)[nH]c2c1CN1CCCCC1,i
COc1ccc(-c2cc(C(F)(F)F)nc(SCCC(=O)Nc3c(C)cccc3C)n2)cc1,-23%
O=C(CCS(=O)(=O)c1cc(Br)cc2c1N(C(=O)C1CC1)CC2)N1CCN(c2cccc(C(F)(F)F)c2)CC1,10µM*
CCOC(=O)c1cnc2ccc(OCC)cc2c1Nc1cc(Cl)c(OC)cc1OC,49%
SMILES,Pf Dd2 inh
CNc1nc2c(c(C(=O)N3CCCC3)n1)CN(C(=O)Cn1nc(C)cc1C)CC2,-4%
CCN(C)C(=O)Cn1ncc(N2CCOC(CCN)C2)cc1=O (centres undefined),0%
O=C(COc1ccccc1F)c1ccc2c(c1)N(CC(=O)N1CCOCC1)C(=O)CO2,7%
Cc1cc(-c2cnc(Nc3ccc(F)cc3)c3c2CCO3)ccn1,i
Cc1noc(C)c1-c1cc(-c2ccccc2O)cn2cncc12,14µM*
Cn1ccnc1CN1CCOC[C@H]1c1ncc(-c2cccc(Cl)c2)[nH]1,5µM*
CC(C)(C)OC(=O)N1CCC(c2c(C(=O)N3CCCCC3)cnn2-c2ccc(F)cc2)CC1,3%
CCn1ccnc1CN(C)c1nccc(-c2ccc(C)nc2C)n1,-21%
CC(C)(C)C(=O)NCCc1noc(C2CC2)n1,21%
COC[C@@H]1CN(Cc2cnn(C)c2)C[C@H]1c1ccncc1,11%
CCOc1ccc(-n2nc3ccc(NC(=O)c4ccc(C)cc4C)cc3n2)cc1,11%
COCCNC(=O)[C@@H]1CCC[C@@H](NC(=O)C(C)(C)C)CN(C)C(=O)C1,-8%[44.1 µM]
CCCC(=O)N1Cc2ccccc2CC2(CCCN2CCC)C1 (centres undefined),8.9µM*
CCN(C(=O)CSc1nc(-c2ccc(C(C)C)cc2)no1)c1cccc(C)c1,0.89µM*
N#C/C(=C\c1ccc(Cl)cc1)c1nc2ccccc2[nH]1,i
O=C(NCCc1nc2ccccc2s1)[C@H]1CNC[C@@H](C(=O)N2CCOCC2)C1,-6%
CCCNC(=O)C1COC2(CCN(C(=O)CC)CC2)N1C(=O)c1cccc(OC)c1 (centres undefined),1%
Cc1ccn2c(Nc3ccc(C(C)C)cc3)c(-c3cccs3)nc2c1,11µM*
CC1=NOC2(CCN(Cc3ccc(F)cc3)CC2)C1,i
c1cnc(-c2nc(Cn3cc(C4CCOC4)nn3)cs2)nc1 (centres undefined),-5%
O=C(C1CCCCC1)N1C[C@@H](CO)[C@H](c2ccncc2)C1,6%
CCOc1ccccc1NC(=O)N1CCC(Cc2noc(C3CCOCC3)n2)C1 (centres undefined),7.9µM*
O=C(c1cccc(Cl)c1)N1CCC(c2nn(-c3ccccc3)c(=O)[nH]2)CC1,i
Cc1ccc(C)c(CNC(=O)CCc2conc2-c2cccc(F)c2)c1,-1%
Cc1ccc(-n2c(C3CCN(C(=O)Cc4ccccc4C)CC3)n[nH]c2=O)cc1,i
SMILES,Pf Dd2 inh
Cc1ccc(CN2C[C@H]3CN(C(=O)c4cccnc4)CCN3C2=O)cc1,5%[44.1 µM]
CCOc1ccc(CN2CCc3nc(N4CCN(c5ccccc5OC)CC4)ncc3C2)cc1OC,-23%
O=C(c1ccccc1)N1CCC(N(C(=O)C2CC2)C2CCOCC2)CC1,39%
O=C1CCN(S(=O)(=O)c2ccccc2)CCCN(C2CCCCCC2)CCN1,10µM*
Cn1cnc(S(=O)(=O)N2CCC(c3nc(C4CC4)no3)C2)c1 (centres undefined),-20%
OCC1(CN2CCCC2)CCN(Cc2cccc(O)c2)CC1,-6%
COc1ccc(NC(=O)Cn2c(=O)n(-c3ccccc3)c(=O)c3c4c(sc32)CCCC4)c(OC)c1,26%
Cc1ccc(NC(=O)N(Cc2ccc3c(c2)OCO3)C2CCN(Cc3ccccc3)CC2)cc1C,-28%
O=C(C1CCC1)N1CCN(Cc2ccccc2)CC(O)C1 (centres undefined),-5%
COc1ccc(C(=O)NC2CCN(c3cnn(C)c(=O)c3)CC2)c(OC)c1,-19%
Cc1ccc(NC(=O)C2CCN(S(=O)(=O)c3cccs3)CC2)cc1,-20%
CS(=O)(=O)N1CC2(CCN(CC3CC3)C2)Cc2ccccc21 (centres undefined),-13%
c1ccc(Oc2cc3c(cn2)NCCN(Cc2ccsc2)C3)cc1,-4%[44.1 µM]
CCC1=Nc2cc(C(=O)NC3CCC(C)CC3)ccc2Sc2ccc(C)cc21 (centres undefined),10µM*
O=C(C1CCCCC1)N(Cc1cccnc1)c1nc2ccc(Cl)cc2s1,3.2µM*
NC(=O)c1cccc(CN2CCC3(CC2)CC(Cc2ccccc2)=NO3)c1,-4%
CN(Cc1cccn1C)[S+](=O)([O-])c1cccs1,-5%[44.1 µM]
Cc1noc(-c2cccc(OC3CN(S(=O)(=O)c4c(C)nn(C)c4C)C3)c2)n1,45%[5.79 µM]
Cc1oc2c(c1C(=O)N1CCOCC1)CN(C(=O)c1ccncc1)CC2,-28%
COc1cccc(C(=O)N2CCC(Oc3ccccc3-c3nc(C4CCOCC4)no3)C2)c1 (centres undefined),-9%
O=C(CCNc1c(-c2cccc(F)c2)nc2cnccn12)NCc1ccc(Cl)cc1,-3%
Cn1nc(C(=O)N2CC(C)(C)C(C)(O)C2)cc1-c1cccs1 (centres undefined),-11%
COCC(=O)N1CCN(C(=O)NC(C)C)C[C@H]1C(=O)N[C@H](Cc1cccnc1)C(=O)OC,0%
CN1C(=O)CC(C(=O)O)C12CCN(Cc1cscn1)CC2 (centres undefined),2%
